CaV13 ICDI inh: Primary screen for inhibitors of IQ motif and Ca2+-dependent inactivation inhibitor domain binding in CACNA1D, Förster resonance energy transfer in living cells, …. inhibition, % at 12.3 µM. HEK cells, CFP/YFP FRET ICDI-IQ, plate reader, 10 min; percent FRET-ratio fall versus neutral wells. AID 743397. 340,000 compounds, 0.098% hits;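 active = mean replicate inhibition of at least 30% and at least 1% of replicates passing that level; inconclusive = only one of the two criteria is met; inactive = neither criterion is met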;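 note: 0% = median of the neutral control wells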
PolyA inhibitor: inhibitors of polyadenylation in S. cerevisiae | S. cerevisiae SKY197-pL101 polyadenylation reporter, beta-gal luminescence; efflux-impaired pdr1/pdr3 knockout yeast; score 100 = 6 SD above DMSO | AID 1875 | 300,000 compounds, 0.02% hits | activity score, % at 12 µM;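 active = lowest replicate activity score at least 50, where 100 means six control SD above control mean; inconclusive = lowest score under 50 but half or more replicates reach 50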;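 note: yeast exposed to compound for 9 h at 30 °C; higher score means more reporter readthrough which indicates perturbed polyadenylation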
PfM18AAP inh-1: PfM18AAP enzyme inhibition; AID 1822; 290,000 compounds, 1.2% hits; inhibition, % at 7.35 µM; recombinant PfM18AAP, H-Glu-NHMec fluorogenic cleavage;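 active = inhibition above the campaign mean inhibition over all tested compounds plus 3 SD, cut at about 28% in these data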;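 note: 0% = plate median of test compound wells and 100% = 2 mM ZnCl2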
ALR H2O2 inh: inhibitors of human sulfhydryl oxidase ALR | P55789 | purified ALR, DTT oxidation, H2O2 HRP-luminol luminescence | inhibition, % (concentration not given with the values) | 290,000 compounds, 3.8% hits;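 active = mean replicate inhibition above about 79%, with every replicate also reaching it, limit read from the data; inconclusive = only one of the two criteria met; inactive = mean below limit and not every replicate reaching it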
Target sequence (P55789 whole entry, looked up): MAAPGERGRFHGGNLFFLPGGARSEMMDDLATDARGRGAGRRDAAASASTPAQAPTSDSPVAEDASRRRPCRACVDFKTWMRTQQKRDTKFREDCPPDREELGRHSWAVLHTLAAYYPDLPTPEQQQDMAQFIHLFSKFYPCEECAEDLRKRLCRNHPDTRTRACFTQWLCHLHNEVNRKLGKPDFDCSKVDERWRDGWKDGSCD
IDE cell activ: boosts human insulin-degrading enzyme activity in HEK cells; P14735; FAbeta-B cleavage, fluorescence polarization; 0% vehicle, 100% cell-free pure enzyme wells; activation, % at 5.96 µM; 340,000 compounds, 0.073% hits;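 active = activation above the mean of all tested compounds plus 3 SD, set per screening campaign, cut at about 17% in these data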
IDE inh: inhibitors of human insulin-degrading enzyme in cells; P14735; HEK cells, FAbetaB cleavage, fluorescence polarization; inhibition, % at 5.59 µM; 320,000 compounds, 0.41% hits; AID 434962;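 active = percent inhibition above the average of all tested compounds plus 3 SD, set per screening campaign, cut at about 16% in these data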;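 note: IDE supplied by intact live HEK cells; FP after avidin binding of uncleaved biotin substrate so inhibition keeps polarization high; 0% = DMSO wells and 100% = 60 µM reference IDE inhibitor Ii1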
PfM18AAP inh-2: PfM18AAP inhibition, confirmation; AID 2170; shares compounds with PfM18AAP inh-1; recombinant PfM18AAP, H-Glu-NHMec fluorogenic cleavage; 2,400 compounds, 28% hits; inhibition, % at 7.35 µM;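 active = mean inhibition over replicate wells above the hit cutoff set for the earlier primary screen, cut at about 29% in these data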;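 note: 0% = median of test compound wells and 100% = 2 mM ZnCl2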
CTSL1 confirm: counter-screen for PFM18AAP inhibitors: confirmation of human cathepsin L inhibitors; shares compounds with PfM18AAP inh-1; purified cathepsin L1, Z-Leu-Arg-MCA fluorescence; inhibition, % at 5.96 µM; 2,400 tested, under 10 active;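 active = average inhibition across replicates above the hit cutoff set in the earlier primary screen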;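 note: 0% = median of test compound wells and 100% = Z-Phe-Ala-diazomethylketone 1 µM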
Target sequence (P07711 whole entry, looked up): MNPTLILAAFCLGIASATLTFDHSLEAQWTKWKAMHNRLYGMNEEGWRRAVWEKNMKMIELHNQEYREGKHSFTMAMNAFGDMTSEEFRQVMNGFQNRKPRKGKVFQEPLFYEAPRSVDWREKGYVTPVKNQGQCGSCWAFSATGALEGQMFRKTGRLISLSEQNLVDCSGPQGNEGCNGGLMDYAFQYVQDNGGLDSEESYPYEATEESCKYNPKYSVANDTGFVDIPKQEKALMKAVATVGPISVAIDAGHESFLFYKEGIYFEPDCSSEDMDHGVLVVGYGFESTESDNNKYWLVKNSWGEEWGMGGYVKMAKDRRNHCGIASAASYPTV
Starred values were filed as active, the others as inactive; ? = inconclusive; . = not tested or not shown. Hits are enriched below; roughly 4.1% of the tested compounds scored in any of these assays.

SMILES	CaV13 ICDI inh	PolyA inhibitor	PfM18AAP inh-1	ALR H2O2 inh	IDE cell activ	IDE inh	PfM18AAP inh-2	CTSL1 confirm
S=c1[nH]c(-c2ccccc2)cn1-c1ccccc1	-19	-8	46*	97*	-3	-1	35*	-2
Oc1ccc(-c2cn3ccccc3n2)cc1O	-2	8	70*	99*	1	-2	58*	-2
CCOC(=O)CC1C(=O)NCCN1S(=O)(=O)c1ccc(Br)cc1 (stereo not drawn)	-1	18	4	-7	1	3	.	.
CCc1c(C)sc(NC(=O)c2noc(C)c2[N+](=O)[O-])c1C#N	-3	-5	37*	0	-2	2	-36	-3
O=c1c2ccccc2nc(COc2ccccc2)n1/N=C/c1ccc(O)c(O)c1	0	-13	53*	98*	0	-5	25	6
O=C(c1ccc(Cl)cc1)c1c[nH]c(C(=O)NNc2ccccc2)c1	-5	9	33*	-5	1	6	-6	-1
Oc1ccc(/C=N/Nc2cccc(Cl)n2)c(O)c1	-5	-5	58*	.	-1	3	57*	7
COc1ccccc1N1CCN(Cc2cc3c(cc2[N+](=O)[O-])OCO3)CC1	-2	5	32*	.	-4	8	-25	4
Fc1ccccc1/C=N/Nc1ncnc2nc[nH]c12	-10	-18	33*	56	3	3	-28	3
CCOC(=O)c1ncn2c1[C@@H]1CCNC1C(=O)c1cc(OC)ccc1-2 (stereo partly drawn)	-6	.	.	4	5	2	.	.
Clc1cc(Cl)cc(Nc2ncn[nH]2)c1	.	-2	45*	.	5	-5	36*	-4
O=C(O)c1ccc2c(c1)C1C=CCC1C(c1ccncc1)N2 (stereo not drawn)	-15	-8	37*	-17	-3	-2	7	-2
O=C(c1ccccc1)N1CCN(c2ccc([N+](=O)[O-])c(NCc3cccnc3)c2)CC1	-3	6	44*	.	20*	-5	-53	1
CC1CCCC(C)N1/N=C/c1ccc(O)c(O)c1 (stereo not drawn)	-14	3	64*	99*	-2	-1	46*	1
COc1ccc(/C=N/NC(=O)/C(=C/c2ccccc2)CCO)cc1	-11	5	-1	64	3	1	.	.
COC(=O)C1=C(C(C)=O)C(c2ccc(C(=O)OC)cc2)n2nnnc2N1 (stereo not drawn)	.	-20	52*	-4	1	6	-39	-3
C=CCc1c(C)nc(C)nc1N/N=C/c1ccccc1O	-11	-52	49*	42	10	5	-36	3
CN1CCN(C(=O)/C(=C/c2cn(S(=O)(=O)N(C)C)c3ccccc23)NC(=O)c2ccccc2Cl)CC1	-5	4	0	-1	1	4	.	.
Cc1cccc(C(=O)Nc2ccc(C(=O)N/N=C/c3ccc(C)o3)cc2)c1	-3	-5	42*	0	1	12	-31	3
CC(C)NC(=O)COC(=O)C1CSC2(c3ccc(Br)cc3)CCC(=O)N12 (stereo not drawn)	-4	-5	3	-4	4	7	.	.
CCCN1C(=O)c2ccccc2NC1c1ccc(Cl)c(Cl)c1 (stereo not drawn)	-3	-7	4	3	0	5	.	.
Cc1cccc(CNC(=O)c2ccc3nc(Cc4ccccc4F)oc3c2)n1	.	1	-7	-11	2	0	.	.
Cc1ccc(-c2nnn(CC(=O)N(CC(=O)NC3CCCC3)c3cnc4ccccc4c3)n2)o1	-7	13	44*	-16	0	2	-36	4
Cc1nc2ccccn2c1C(=O)NNC(=O)Nc1cccc(C(F)(F)F)c1	.	13	64*	36	0	-1	33*	8
CN(C)S(=O)(=O)c1cccc(NC(=S)Nc2cc(Cl)cc(Cl)c2)c1	-9	-11	-8	.	-2	-5	.	.
SMILES	CaV13 ICDI inh	PolyA inhibitor	PfM18AAP inh-1	ALR H2O2 inh	IDE cell activ	IDE inh	PfM18AAP inh-2	CTSL1 confirm
CCC(C)NCCOCCOc1ccc(C)cc1Br (stereo not drawn)	-8	-9	32*	-9	1	-6	-26	-1
CCOC(=O)CC[C@H](NC(=O)Cn1cc(C)c(=O)[nH]c1=O)C(=O)OCC	-9	.	.	.	-2	.	.	.
Cc1nc2c(-c3ccc(F)cc3)c(C)nn2c(C)c1CCC(=O)N1CCN(c2ccc(F)cc2)CC1	-5	-6	-8	-12	1	-5	.	.
Cc1cc(C)c2c(=O)n(CC(=O)N3CCC(Cc4ccccc4)CC3)sc2n1	.	3	56*	.	.	.	22	1
CN1C(=O)NC(NS(=O)(=O)c2ccc(N)cc2)(C(F)(F)F)C1=O (stereo not drawn)	-4	6	1	-14	2	-4	.	.
COc1ccc(C(C(=O)NC(C)(C)C)n2c(-c3ccc(=O)[nH]c3)nc3ccccc32)cc1 (stereo not drawn)	-5	.	.	.	.	.	.	.
CCOC(=O)NNc1ccc(C(F)(F)F)cn1	-20	8	56*	11	9	1	35*	-5
CCc1ccc(S(=O)(=O)Nc2c(C)n(C)n(-c3ccccc3)c2=O)cc1	-14	-25	-7	5	0	8	.	.
COc1cccc(CN2CC(C(=O)NCCCCc3ccccn3)CCC2=O)c1 (stereo not drawn)	.	6	-5	-14	-11	.	.	.
Cn1c(=O)oc2cc(S(=O)(=O)NCCC(=O)NCc3ccc(F)cc3)ccc21	-2	1	1	-3	1	-3	.	.
Cc1ccc(-c2nnn(CC(=O)N(CC(=O)NC(C)C)c3cnc4ccccc4c3)n2)o1	-9	4	11	-2	8	-3	.	.
Cn1nc(C(=O)NNC(=O)COc2ccccc2)c2ccccc2c1=O	-18	19	44*	-2	1	1	32*	-4
O=C(NNc1ccc([N+](=O)[O-])cc1)c1ccccc1F	-6	.	39*	.	-1	.	16	9
CC1(C(=O)Nc2cccc3ccccc23)CCN1C(=O)Cc1ccccc1Cl (stereo not drawn)	-6	.	.	.	.	.	.	.
O=C(NC(=S)Nn1cnnc1)c1ccccc1Cl	8	-1	83*	.	2	6	52*	-7
O=C1Nc2cccnc2Sc2ccccc21	-8	11	-2	-11	-7	1	.	.
